Source: PubChem BioAssay (EPA / NIEHS)
Calls of active or inactive are those of the source. How the source made its calls: active means hit-call score of the fitted dose curve at least 0.9, where 1 is the maximum; inactive means score below 0.9.

Assays:
[1] = ATG_DR4_LXR_CIS: Attagene CIS-FACTORIAL HepG2 Assay for human Liver X Receptor (LXR), DR4 submotif (AID 2282929); details: HepG2 Attagene DR4 cis-reporter, mRNA transcription; AC50: actives raise or lower the signal unless noted; outcome: actives raise or lower the signal unless noted
Summary of the method: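 Transiently transfected HepG2 liver cells; cis-regulated reporters; 24 h dosing. RT-PCR plus CE read-out of reporter mRNA. DMSO baseline, bidirectional curve fitting.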

[2] = biological target: Aryl hydrocarbon receptor (Homo sapiens) (UniProt P35869); assay: ATG_Ahr_CIS: Attagene CIS-FACTORIAL HepG2 Assay for human Aryl Hydrocarbon Receptor (Ahr) (AID 2282930); details: HepG2 AhR cis-factorial reporter transcription; actives raise or lower the signal
Summary of the method: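 Endogenous factor activity is tracked through cis-promoter reporter units transfected into HepG2 cells. Transcript levels at 24 h are read by fluorescent RT-PCR and capillary electrophoresis, with activity in either direction scored relative to DMSO.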

[3] = ATG_AP_1_CIS: Attagene CIS-FACTORIAL HepG2 Assay for human Activator Protein 1 (AP-1) (AID 2282931); details: HepG2 Attagene cis-factorial AP-1 reporter mRNA; actives raise or lower the signal
Summary of the method: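 We transfected HepG2 cells transiently with a set of cis-regulated reporter transcription units, dosed them for 24 h, and quantified reporter mRNA via RT-PCR and capillary electrophoresis, scoring gain or loss of signal relative to DMSO.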

[4] = ATG_AP_2_CIS: Attagene CIS-FACTORIAL HepG2 Assay for human Activator Protein 2 (AP-2) (AID 2282932); details: HepG2 AP-2 cis-reporter, Attagene transcription factor profiling; AC50: actives raise or lower the signal unless noted; outcome: actives raise or lower the signal unless noted
Summary of the method: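 HepG2 cells transiently transfected with cis-element reporter units and exposed for 24 h. Reporter mRNA measured by RT-PCR, FAM labelling, HpaI digestion and capillary electrophoresis. Changes in either direction fitted relative to DMSO.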

[5] = ATG_BRE_CIS: Attagene CIS-FACTORIAL HepG2 Assay for human Bone Morphogenetic Protein (BMP) Response Element (BRE) (AID 2282933); details: HepG2 BMP response element reporter, Attagene transcription factor profiling; actives raise or lower the signal
Summary of the method: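 HepG2 cells transiently transfected with multiplexed cis-element reporter units were dosed with chemical for 24 h. Reporter mRNA was measured by RT-PCR with fluorescent labelling, HpaI digestion and capillary electrophoresis; bidirectional fitting relative to DMSO.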

[6] = biological target: Retinoic acid receptor alpha (Homo sapiens) (UniProt P10276); assay: ATG_DR5_RAR_CIS: Attagene CIS-FACTORIAL HepG2 Assay for human Retinoic Acid Receptor Alpha (RARE), DR5 submotif (AID 2282934); details: HepG2 Attagene cis-factorial RARE DR5 reporter, mRNA; actives raise or lower the signal
Summary of the method: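 After 24 h of chemical exposure, transiently transfected HepG2 cells were lysed for total RNA; the DR5-regulated reporter transcript was quantified via RT-PCR and capillary electrophoresis, with activity fitted bidirectionally against DMSO.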

[7] = biological target: Transcription factor E2F1 (Homo sapiens) (UniProt Q01094); assay: ATG_E2F_CIS: Attagene CIS-FACTORIAL HepG2 Assay for human E2F Transcription Factor 1 (AID 2282935); details: HepG2 Attagene cis-reporter, E2F reporter RNA transcripts; actives raise or lower the signal
Summary of the method: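 Endogenous E2F1 activity read through cis-promoter reporter units transfected into HepG2. After 24 h compound treatment, reporter mRNA measured by RT-PCR, HpaI digestion and capillary electrophoresis. Bidirectional fit versus DMSO.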

[8] = ATG_E_Box_CIS: Attagene CIS-FACTORIAL HepG2 Assay for human Enhancer Box (E-box) (AID 2282936); details: HepG2 E-box cis-reporter transcription, actives raise or lower the signal
Summary of the method: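 HepG2 cells transiently transfected with multiplexed cis-element reporter units, dosed 24 h; reporter mRNA quantified by RT-PCR, 6-FAM labelling, HpaI digestion and capillary electrophoresis. E-box (USF1) signal fitted bidirectionally vs DMSO.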

[9] = ATG_M_61_CIS: Attagene CIS-FACTORIAL HepG2 Assay for M61 Transcription Factor (Internal Marker) (AID 2282937); details: HepG2 Attagene CIS-FACTORIAL M61 internal marker reporter; actives raise or lower the signal
Summary of the method: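 Multiplexed reporter mRNA assay, HepG2 human hepatoma cells, 24 h treatment. Signal: FAM-labelled, HpaI-digested RT-PCR fragments by CE. Fit: bidirectional, baseline DMSO.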

[10] = ATG_EGR_CIS: Attagene CIS-FACTORIAL HepG2 Assay for human Early Growth Response 1 (EGR1) (AID 2282938); details: HepG2 Attagene CIS-FACTORIAL EGR reporter mRNA; actives raise or lower the signal
Summary of the method: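 Multiplexed cis-reporter system in human hepatoma HepG2 cells, transiently transfected. Cells are dosed for 24 h; reporter transcripts are amplified, fluorescently tagged and sized by capillary electrophoresis, with DMSO as negative control.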

[11] = ATG_M_19_CIS: Attagene CIS-FACTORIAL HepG2 Assay for M19 Transcription Factor (Internal Marker) (AID 2282939); details: HepG2 Attagene CIS-FACTORIAL M19 internal marker reporter; actives raise or lower the signal
Summary of the method: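 HepG2 cells transiently transfected with cis-regulated multiple reporter transcription units were dosed for 24 h; reporter mRNA was quantified by RT-PCR, 6-FAM primer-extension labelling, HpaI digestion and capillary electrophoresis, with bidirectional fitting against DMSO baseline.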

[12] = ATG_ERE_CIS: Attagene CIS-FACTORIAL HepG2 Assay for Estrogen Response Element (ERE) (AID 2282940); details: HepG2 ERE cis-reporter, Attagene RNA transcript; actives raise or lower the signal
Summary of the method: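 HepG2 cells transiently transfected with cis-promoter-driven multiplexed reporter transcription units report endogenous TF activity. After 24 h compound exposure, reporter mRNA is quantified by RT-PCR with capillary electrophoresis fluorescence; bidirectional fitting versus DMSO baseline.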

[13] = ATG_Ets_CIS: Attagene CIS-FACTORIAL HepG2 Assay for human Erythroblast Transformation Specific (ETS) (AID 2282941); details: HepG2 ETS cis-reporter transcription; AC50: actives raise or lower the signal unless noted; outcome: actives raise or lower the signal unless noted
Summary of the method: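 Steps: transfect HepG2 with multiple reporter units; treat compound 24 h; isolate RNA, DNase-treat, reverse-transcribe; PCR-amplify, label with 6-FAM, digest with HpaI; separate by capillary electrophoresis. Activity fitted both directions versus DMSO.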

[14] = biological target: Hepatocyte nuclear factor 3-beta (Homo sapiens) (UniProt Q9Y261); assay: ATG_FoxA2_CIS: Attagene CIS-FACTORIAL HepG2 Assay for human Forkhead box A2 (FOXA2) (AID 2282942); details: HepG2 cis-reporter transcription factor activity, 24 h; actives raise or lower the signal
Summary of the method: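 Multiplexed cis-element reporter assay in transiently transfected HepG2. Twenty-four hours post-dosing, RNA was reverse-transcribed, amplified, FAM-labelled, HpaI-digested and separated by CE. Activity gain or loss relative to DMSO.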

[15] = ATG_FoxO_CIS: Attagene CIS-FACTORIAL HepG2 Assay for human Forkhead box O (FoxO) (AID 2282943); details: HepG2 Attagene cis-reporter, FoxO element, mRNA; actives raise or lower the signal
Summary of the method: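 Transfected HepG2 reporter cells exposed to test chemical for 24 h; reporter RNA measured by reverse transcription, PCR and fluorescent capillary electrophoresis; curves fitted for increases and decreases against DMSO.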

[16] = ATG_GLI_CIS: Attagene CIS-FACTORIAL HepG2 Assay for human Zinc Finger Protein GLI1 (AID 2282945); details: HepG2, Attagene cis-factorial reporter mRNA, GLI element; actives raise or lower the signal
Summary of the method: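 Transiently transfected HepG2 cells report endogenous transcription factor activity via cis-element-driven reporter units. After 24 h compound exposure, reporter mRNA was measured by RT-PCR with capillary electrophoresis; bidirectional fitting against DMSO baseline.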

[17] = biological target: Bile acid receptor (Homo sapiens) (UniProt Q96RI1); assay: ATG_IR1_CIS: Attagene CIS-FACTORIAL HepG2 Assay for human Nuclear Receptor Subfamily 1 Group H Member 4 (NR1H4), IR1 submotif (AID 2282946); details: IR1 reporter transcription, actives raise or lower the signal
Summary of the method: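 HepG2 cells transiently transfected with multiple cis-promoter-driven reporter units to measure endogenous transcription factor activity; 24 h exposure. Reporter mRNA read by RT-PCR, FAM labelling, HpaI digestion and capillary electrophoresis. Bidirectional fit versus DMSO.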

[18] = ATG_GRE_CIS: Attagene CIS-FACTORIAL HepG2 Assay for human Glucocorticoid Response Elements (GRE) (AID 2282947); details: HepG2 GRE cis-reporter, Attagene multiplex mRNA; AC50: actives raise or lower the signal unless noted; outcome: actives raise or lower the signal unless noted
Summary of the method: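 Transiently transfected HepG2 cells carrying GRE cis-reporter units (endogenous TF activity) dosed 24 h; reporter mRNA quantified by RT-PCR, 6-FAM labelling, HpaI digestion and capillary electrophoresis. Bidirectional fit versus DMSO baseline.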

[19] = ATG_ISRE_CIS: Attagene CIS-FACTORIAL HepG2 Assay for human Interferon Regulatory Factor 1 (IRF1) binding to an Interferon-Stimulated Response Element (ISRE) (AID 2282948); details: HepG2 ISRE cis-reporter (Attagene), mRNA transcription readout; actives raise or lower the signal
Summary of the method: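 Transfected HepG2 (multiple reporter transcription units, cis elements) dosed 24 h. RNA → oligo(dT) RT → PCR → 6-FAM primer extension → HpaI → CE. DMSO = negative control/baseline.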

[20] = ATG_GATA_CIS: Attagene CIS-FACTORIAL HepG2 Assay for human GATA Binding Protein (AID 2282944); details: HepG2 GATA cis-element reporter, Attagene multiplex mRNA; actives raise or lower the signal
Summary of the method: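 HepG2 cells transiently transfected with multiplexed cis-element reporter units reflecting endogenous transcription factor activity; reporter mRNA measured after 24 h dosing by RT-PCR, 6-FAM labeling, HpaI digestion and capillary electrophoresis. Bidirectional fitting versus DMSO baseline.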

Measured: AC50

Sequence of Retinoic acid receptor alpha (Homo sapiens) (P10276 whole entry, looked up): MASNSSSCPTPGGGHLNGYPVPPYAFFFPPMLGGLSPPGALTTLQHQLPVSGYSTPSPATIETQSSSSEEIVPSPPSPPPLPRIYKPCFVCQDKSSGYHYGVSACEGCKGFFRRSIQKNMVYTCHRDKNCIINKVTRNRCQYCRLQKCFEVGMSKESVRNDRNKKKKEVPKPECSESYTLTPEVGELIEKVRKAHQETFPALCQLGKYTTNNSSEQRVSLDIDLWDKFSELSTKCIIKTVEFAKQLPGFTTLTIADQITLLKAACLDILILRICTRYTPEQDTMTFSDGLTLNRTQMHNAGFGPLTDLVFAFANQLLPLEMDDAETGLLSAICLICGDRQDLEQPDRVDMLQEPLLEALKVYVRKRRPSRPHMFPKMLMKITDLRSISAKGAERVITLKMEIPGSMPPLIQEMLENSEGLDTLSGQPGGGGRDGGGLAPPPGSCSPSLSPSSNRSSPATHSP
Sequence of Transcription factor E2F1 (Homo sapiens) (Q01094 whole entry, looked up): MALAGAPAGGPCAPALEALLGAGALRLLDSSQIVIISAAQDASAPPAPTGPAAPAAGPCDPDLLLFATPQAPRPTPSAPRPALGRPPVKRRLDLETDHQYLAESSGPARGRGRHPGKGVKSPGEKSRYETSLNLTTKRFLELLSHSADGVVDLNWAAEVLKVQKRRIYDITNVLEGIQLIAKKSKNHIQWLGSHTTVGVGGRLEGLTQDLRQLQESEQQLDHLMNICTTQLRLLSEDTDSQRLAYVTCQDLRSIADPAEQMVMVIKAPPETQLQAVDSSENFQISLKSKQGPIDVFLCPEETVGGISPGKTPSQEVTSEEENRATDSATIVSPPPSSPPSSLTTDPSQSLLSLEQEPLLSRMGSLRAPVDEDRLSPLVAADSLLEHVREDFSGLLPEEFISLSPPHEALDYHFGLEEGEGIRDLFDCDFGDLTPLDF
Sequence of Hepatocyte nuclear factor 3-beta (Homo sapiens) (Q9Y261 whole entry, looked up): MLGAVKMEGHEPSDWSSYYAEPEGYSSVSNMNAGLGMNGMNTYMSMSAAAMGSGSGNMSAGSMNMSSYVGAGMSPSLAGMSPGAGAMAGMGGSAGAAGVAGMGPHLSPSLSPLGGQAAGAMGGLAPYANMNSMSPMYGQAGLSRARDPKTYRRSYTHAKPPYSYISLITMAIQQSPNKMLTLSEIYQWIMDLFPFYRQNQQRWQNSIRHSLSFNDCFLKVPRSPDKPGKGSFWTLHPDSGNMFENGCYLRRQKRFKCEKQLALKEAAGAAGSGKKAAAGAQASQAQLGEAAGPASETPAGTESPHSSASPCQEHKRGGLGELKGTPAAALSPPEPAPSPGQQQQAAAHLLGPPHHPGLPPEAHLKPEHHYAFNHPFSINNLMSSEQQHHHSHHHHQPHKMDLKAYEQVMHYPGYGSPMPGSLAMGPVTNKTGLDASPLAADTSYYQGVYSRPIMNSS
Sequence of Bile acid receptor (Homo sapiens) (Q96RI1 whole entry, looked up): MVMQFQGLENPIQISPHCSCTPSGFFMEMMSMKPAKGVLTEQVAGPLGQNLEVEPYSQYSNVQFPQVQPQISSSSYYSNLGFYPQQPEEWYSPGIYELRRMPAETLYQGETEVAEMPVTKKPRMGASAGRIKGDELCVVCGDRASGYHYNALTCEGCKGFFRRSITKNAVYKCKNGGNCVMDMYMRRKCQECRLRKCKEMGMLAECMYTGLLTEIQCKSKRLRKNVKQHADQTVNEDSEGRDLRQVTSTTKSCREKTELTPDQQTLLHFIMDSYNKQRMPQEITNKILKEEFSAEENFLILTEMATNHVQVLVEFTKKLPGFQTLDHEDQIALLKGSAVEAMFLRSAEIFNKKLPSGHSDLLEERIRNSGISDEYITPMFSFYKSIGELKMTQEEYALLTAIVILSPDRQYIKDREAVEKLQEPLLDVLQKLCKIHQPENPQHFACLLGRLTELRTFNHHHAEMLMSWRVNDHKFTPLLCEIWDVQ
Sequence of Aryl hydrocarbon receptor (Homo sapiens) (P35869 whole entry, looked up): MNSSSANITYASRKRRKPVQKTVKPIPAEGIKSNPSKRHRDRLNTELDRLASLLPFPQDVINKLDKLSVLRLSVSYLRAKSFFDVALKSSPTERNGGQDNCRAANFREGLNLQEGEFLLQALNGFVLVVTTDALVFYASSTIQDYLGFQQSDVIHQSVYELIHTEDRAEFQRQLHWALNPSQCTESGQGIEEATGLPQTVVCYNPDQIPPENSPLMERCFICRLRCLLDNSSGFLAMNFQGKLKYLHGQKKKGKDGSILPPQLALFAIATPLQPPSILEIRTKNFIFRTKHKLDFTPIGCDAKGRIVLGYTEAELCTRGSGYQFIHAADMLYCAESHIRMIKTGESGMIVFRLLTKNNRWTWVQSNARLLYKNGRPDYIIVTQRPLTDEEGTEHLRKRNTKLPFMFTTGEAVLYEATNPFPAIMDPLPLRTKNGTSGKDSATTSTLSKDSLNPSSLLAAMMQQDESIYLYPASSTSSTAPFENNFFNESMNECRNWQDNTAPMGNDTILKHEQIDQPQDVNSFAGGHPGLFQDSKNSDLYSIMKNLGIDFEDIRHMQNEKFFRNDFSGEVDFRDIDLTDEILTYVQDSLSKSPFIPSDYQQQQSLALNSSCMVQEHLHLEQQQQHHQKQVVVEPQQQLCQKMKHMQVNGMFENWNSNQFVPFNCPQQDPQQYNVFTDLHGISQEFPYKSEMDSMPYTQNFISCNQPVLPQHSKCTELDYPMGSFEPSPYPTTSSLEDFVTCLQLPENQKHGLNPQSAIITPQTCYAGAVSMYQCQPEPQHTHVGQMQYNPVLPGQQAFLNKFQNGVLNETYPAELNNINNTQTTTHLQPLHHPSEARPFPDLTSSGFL

COC(=O)C(F)(F)C(F)(F)C(F)(F)C(F)(F)C(F)(F)F
not listed: [20]
inactive: all other assays above

FCOC(C(F)(F)F)C(F)(F)F
not listed: [14]
inactive: all other assays above

CCOC=O
active: [12] 59.3 µM
not listed: [14]
inactive: all other assays above

CCCC=O
not listed: [12] | [14] | [17]
inactive: all other assays above

CCC(C)c1ccccc1O (centres undefined)
not listed: [12] | [17]
inactive: all other assays above

CC1CCC(C(=O)O)CC1 (centres undefined)
active: [12] 30.5 µM
not listed: [18] | [20]
inactive: all other assays above

c1cc2cccc3c4cccc5cccc(c(c1)c23)c54
active: [2] 17.6 µM
not listed: [11]
inactive: all other assays above
